Screening results from PubChem BioAssay.
Sm TGR block: blocks Schistosoma mansoni thioredoxin glutathione reductase | Potency, µM (highest dose often 114 µM), usual class: inhibitors | purified TGR, DTNB reduction, TNB absorbance 405 nm | AID 485364 | Q962Y6 | 3% of 360,000 active; active = well fitted inhibition curve with a large enough effect; inconclusive = small, poorly fitted or top-dose-only effect; inactive = no such curve, though single readings can be large or run the other way; also: nearly all actives have a fitted effect of over 60% in size
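TGR 20 nM + NADPH 100 uM (dispensed conc.), cpd preinc 15 min RT; start with NADPH (500 uM addition) then DTNB (15 mM addition). Kinetic TNB absorbance, 405 nm filter. Four-parameter Hill fit across titration.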
Shiga inhibitor: blocks Shiga toxin action in Vero cells; 9.2% of 290,000 active; Vero cells, Shiga toxin protein synthesis inhibition reporter; inhibition, % at 38.7 µM; in the data active = inhibition mostly above about 28%, no sharp cut-off; inactive = mostly below about 43%
FMDV inh: blocks foot and mouth disease virus. FMDV antiviral cell-based qHTS. Potency, µM (doses to about 57.9 µM), actives largely listed as inhibitors. 1.2% of 410,000 active. AID 1159524; calls by dose curve; tested in HEK293T cells; also: read-out not given here; nearly all actives have a fitted effect of over 45% in size
CHX counter: affects cycloheximide protein synthesis inhibition readout, counter-screen; cell reporter, cycloheximide protein synthesis inhibition counterscreen; max response, %; 12% of 300,000 active; AID 2314; in the data active = max response mostly above about 13%, no sharp cut-off; inactive = mostly below about 14%; also: read at 38.3 µM for the half of the compounds with a filed dose
Each line names hits and unclear results; the compound was inactive in the other large screens. Hits are enriched below; roughly 12% of the tested compounds scored in any of these assays.

O=C(NCC(=O)N1CCCCC1)c1ccc2ccccc2c1	CHX counter 34
CC1OC23CCCCC2C(C#N)(C(=N)O3)C1(C#N)C#N (stereo not given)	Sm TGR block inconclusive
C#CCSc1ncc(-c2ccccc2)cn1	Shiga inhibitor 76.6, CHX counter 43.6
Cc1cc(Nc2ccccc2)nc2cc(O)ccc12	Shiga inhibitor 114, CHX counter 37
O=C(O)CCC/C=C\C[C@@H]1C(/C=C/[C@@H](O)COc2cccc(C(F)(F)F)c2)[C@@H](O)C[C@@H]1O (stereo not given in full)	none (no result: Sm TGR block, Shiga inhibitor, CHX counter)
COC(=O)C1CCCCN1Cc1ccc2c(c1)CN(Cc1cn[nH]c1-c1ccc(F)cc1)CCO2 (stereo not given)	none (no result: Sm TGR block, Shiga inhibitor, CHX counter)
Fc1ccc(-c2nnc(NC3=NCCCCC3)o2)cc1	FMDV inh 10µM
Cc1cccc(N/C=C/C(=O)c2ccc(Cl)cc2)c1	Shiga inhibitor 87.6, CHX counter 34.5
Cc1cccc(N=Nc2c(N)n[nH]c2N)c1	CHX counter 16.5
Cc1ccccc1C(=O)n1nc(-c2ccco2)nc1NCc1cccs1	none (no result: Shiga inhibitor, CHX counter)
O=C(/C=C/c1cccs1)c1ccc(Br)cc1	CHX counter 40
O=C(Cc1ccccc1)Nc1ccc(NC(=S)NC(=O)c2ccccc2)cc1	none
O=C(Nc1ncccc1O)c1ccc(Oc2ccccc2)cc1	Shiga inhibitor 71, CHX counter 52
Cc1nc2ccccc2c(=O)n1/N=C/c1ccccc1O	Shiga inhibitor 87.5, CHX counter 37.0
Oc1ccccc1/C=N/Nc1ccccc1	Shiga inhibitor 197, CHX counter 48
Cc1ccc(Cl)cc1NC(=O)CN1C=NS(=O)(=O)c2ccccc21	none (no result: Shiga inhibitor, CHX counter)
CNC(=S)N1CCN(c2ccc(OC)cc2)CC1	none (no result: FMDV inh)
COc1cc(OC)c(C2CC(=O)N3CN(c4ccccc4)CSC3=C2C#N)cc1OC (stereo not given)	Sm TGR block 10µM
CCOC(=O)N1CCC(NC(=O)CS(=O)Cc2nc(-c3ccc(C)cc3)oc2C)CC1 (stereo not given)	Sm TGR block 45µM
COc1ccc(CCNC(=O)C(C)n2c(=O)cc(C(F)(F)F)c3c(C)nn(C)c32)cc1OC (stereo not given)	none (no result: Shiga inhibitor, CHX counter)
NN1C(=O)/C(=C\c2ccco2)SC1=S	Sm TGR block 11µM
COc1ccccc1CNC(=O)Cn1c(=O)oc2cc(S(=O)(=O)NCc3ccccc3)ccc21	none (no result: Shiga inhibitor, CHX counter)
Nc1nc2nccc(-c3ccc(Cl)cc3)n2n1	Shiga inhibitor 41.7, CHX counter 43.8
CCOc1ccccc1NC(=O)Cn1c(=O)n(Cc2cccs2)c(=O)c2cccnc21	none (no result: Shiga inhibitor, CHX counter)
CCc1ccc(C(=O)c2cn(Cc3ccc(F)cc3)c3cc(OC)c(OC)cc3c2=O)cc1	FMDV inh inconclusive (no result: Shiga inhibitor, CHX counter)
Cc1nn(-c2ccccc2)c2c1N(CCCC(=O)NCc1ccc(OC(C)C)cc1)C(=O)CS2	none (no result: Shiga inhibitor, CHX counter)
O=C(/C=C/c1ccc(Br)cc1)NC1CCCCCC1	Shiga inhibitor 62.3, CHX counter 17.3
COc1ccc(N2CCN(C(=O)c3cnn(-c4ccc(F)cc4)c3-n3cccc3)CC2)cc1	none (no result: Shiga inhibitor, CHX counter)
Cc1noc(C)c1C(=O)Nc1nc2ccc(Cl)cc2s1	Shiga inhibitor 89, CHX counter 42
COc1ccc(-c2ccc(C3C(C#N)=C(N)Oc4n[nH]c(C)c43)o2)cc1 (stereo not given)	CHX counter 23.2
Cc1ccc(-n2nnc(-c3nccn3C)n2)cc1	CHX counter 11
O=C(Nc1nnc(SCc2ccccc2F)s1)C1=COCCO1	Shiga inhibitor 116, CHX counter 57
N#Cc1ccc(/C=C/C(=O)c2ccccc2)cc1	Sm TGR block 8.9µM, Shiga inhibitor 47, CHX counter 20
CCOc1ccc2oc(=O)cc(CN3CCN(c4ccc(OC)cc4)CC3)c2c1	none (no result: Shiga inhibitor, CHX counter)
CCCCN(CC)CCNC(=O)Cn1cnc2sc(C)c(S(=O)(=O)N3CCN(c4ccccc4OC)CC3)c2c1=O	none (no result: Shiga inhibitor, CHX counter)
O=C(Oc1ccc(-c2cnc3ccccc3n2)cc1)c1cc([N+](=O)[O-])ccc1Cl	Shiga inhibitor 83, CHX counter 48
Cc1ccc(NC(=O)C2CCN(C(=O)[C@@H]3Cc4ccccc4CN3)CC2)c(C)c1	CHX counter 14.3
O=C(Cn1nnc(-c2ccccc2F)n1)N1CCCCC1	Shiga inhibitor 50, CHX counter 35
N#Cc1ccccc1Cn1c(SCC(=O)Nc2ccc(F)cc2)nc2ccccc21	none (no result: Shiga inhibitor, CHX counter)
CC1(c2nnc(Cc3ccccc3)o2)CC(c2ccc([N+](=O)[O-])cc2)=NO1 (stereo not given)	Sm TGR block 6.31µM, FMDV inh inconclusive
COc1ccc(CNC(=O)Cn2c(=O)oc3cc(S(=O)(=O)N4CCCCCC4)ccc32)cc1	none (no result: Shiga inhibitor, CHX counter)
CC1CCN(S(=O)(=O)c2ccc3c(ccc(=O)n3CC(=O)NCc3ccccc3)c2)CC1	none (no result: Shiga inhibitor, CHX counter)
COc1ccc(-c2coc3c(O)c(OC)ccc3c2=O)cc1	none (no result: Sm TGR block, Shiga inhibitor, CHX counter)
COC(=O)c1ccc(NC(=O)c2cccc(NC(=O)c3ccccc3)c2)cc1	none
Cc1cc(C(=O)Nc2ccccc2-c2nc(CNC(=O)C3COc4ccccc4O3)c(C)o2)c(C)o1 (stereo not given)	none (no result: Sm TGR block, Shiga inhibitor, CHX counter)
Cc1cc(C)n(-c2nc(NCCN(C)C)c3c4c(sc3n2)COC(C)(C)C4)n1	none
Cc1ccc(NC(=O)CCc2nnc3ccc(N4CCC5(CC4)OCCO5)nn23)nc1	none
COc1ccc(-n2c(CC3C(=O)N(C)c4ccc(C)cc43)nc3ccccc3c2=O)cc1 (stereo not given)	FMDV inh inconclusive (no result: Shiga inhibitor, CHX counter)
Cc1ccc(-n2ncc3c(NCc4cccnc4)ncnc32)c(C)c1	FMDV inh inconclusive
CNc1nc(-c2ccc3c(c2)OCO3)nc2ccccc12	none (no result: Sm TGR block, Shiga inhibitor, CHX counter)
Cc1cc(=O)n2nc(N3CCC(C(=O)Nc4ccc(C)c(Cl)c4)CC3)sc2n1	none (no result: Shiga inhibitor, CHX counter)
COc1ccc(NC(=O)c2cc(C)on2)cc1	Shiga inhibitor 89, CHX counter 56
O=C(NCc1ccccc1)c1ccc(OCC2CCCO2)cc1 (stereo not given)	none
CCOC(=O)c1cc(-c2ccccc2)n(CC(=O)Nc2ccccc2OCC)c1C	none (no result: Shiga inhibitor, CHX counter)
O=C(N/N=C/c1ccc(COc2ccc(Br)cc2)o1)c1ccc2c(c1)OCO2	CHX counter 15
COc1ccc(NC(=O)c2sc(SCc3ccccc3)nc2N)cc1	CHX counter 22
O=C(c1cc(-c2ccc(F)cc2)nc2ccccc12)N1CCC1	none (no result: Sm TGR block, Shiga inhibitor, CHX counter)
CCC(=O)N1CCc2cc(Br)cc(S(=O)(=O)CCC(=O)N(C)c3cccc(C)c3)c21	Sm TGR block inconclusive (no result: Shiga inhibitor, CHX counter)
O=C(N[C@@H]1c2ccccc2C2(CCN(Cc3c(O)ccc4ccccc34)CC2)[C@H]1O)c1ccccc1	none (no result: Sm TGR block, Shiga inhibitor, CHX counter)
Cc1ccc(NC(=O)CNCc2ccccc2)c(Br)c1	Shiga inhibitor 157, CHX counter 16
COC(=O)c1cccc(Cn2nnc3ccccc3c2=O)c1	none
CCCCCCCCCCn1c2c(c(=N)c3c1CCC3)CCC2	FMDV inh 18µM
C1=Nc2ccccc2CN1c1ccccc1	Shiga inhibitor 92.8, CHX counter 65.5
Cc1ccc(NC(=O)Nc2ncccc2C)cc1	Shiga inhibitor 106, CHX counter 63
O=C(Nc1ccc2c(c1)OCCO2)C1CCCN(S(=O)(=O)c2cccs2)C1 (stereo not given)	FMDV inh inconclusive
C/C(=N\NC(=O)c1ccccc1)c1c(O)n(Cc2ccccc2)c(=O)[nH]c1=O	Shiga inhibitor 101, CHX counter 52
CCOC(=O)c1c(-c2ccco2)csc1NC(=O)CSc1nnc(N)s1	Sm TGR block inconclusive
CCOc1ccc(CNC(=O)C2CCN(S(=O)(=O)c3cn(C)cn3)CC2)cc1	none (no result: Shiga inhibitor, CHX counter)
CCc1ccc(NC(=O)Cn2cnc3nc4c(cc3c2=O)CCCC4)cc1	none (no result: Shiga inhibitor, CHX counter)
COc1ccc2c(c1)CCc1c(C(=O)Nc3ccccc3C(F)(F)F)noc1-2	none (no result: Shiga inhibitor, CHX counter)
